Experimental findings from ChEMBL document CHEMBL1201862, “PubChem BioAssay data set” (2004) are described below.

Hit rate of the full screen: of about 400,000 compounds, about 2,100 (0.53%) were called active. Not shown: some 14% with an inconclusive outcome. This is one part of a sample in which actives are shown more often than they occur. No rule for the calls is given here.

The assay deals with Ataxin-2 (Homo sapiens) (UniProt Q99700). The assay can be described thus: qHTS for Inhibitors of ATXN expression. The assay is classed as functional.
Ataxin-2 (Homo sapiens), sequence (Q99700 whole entry): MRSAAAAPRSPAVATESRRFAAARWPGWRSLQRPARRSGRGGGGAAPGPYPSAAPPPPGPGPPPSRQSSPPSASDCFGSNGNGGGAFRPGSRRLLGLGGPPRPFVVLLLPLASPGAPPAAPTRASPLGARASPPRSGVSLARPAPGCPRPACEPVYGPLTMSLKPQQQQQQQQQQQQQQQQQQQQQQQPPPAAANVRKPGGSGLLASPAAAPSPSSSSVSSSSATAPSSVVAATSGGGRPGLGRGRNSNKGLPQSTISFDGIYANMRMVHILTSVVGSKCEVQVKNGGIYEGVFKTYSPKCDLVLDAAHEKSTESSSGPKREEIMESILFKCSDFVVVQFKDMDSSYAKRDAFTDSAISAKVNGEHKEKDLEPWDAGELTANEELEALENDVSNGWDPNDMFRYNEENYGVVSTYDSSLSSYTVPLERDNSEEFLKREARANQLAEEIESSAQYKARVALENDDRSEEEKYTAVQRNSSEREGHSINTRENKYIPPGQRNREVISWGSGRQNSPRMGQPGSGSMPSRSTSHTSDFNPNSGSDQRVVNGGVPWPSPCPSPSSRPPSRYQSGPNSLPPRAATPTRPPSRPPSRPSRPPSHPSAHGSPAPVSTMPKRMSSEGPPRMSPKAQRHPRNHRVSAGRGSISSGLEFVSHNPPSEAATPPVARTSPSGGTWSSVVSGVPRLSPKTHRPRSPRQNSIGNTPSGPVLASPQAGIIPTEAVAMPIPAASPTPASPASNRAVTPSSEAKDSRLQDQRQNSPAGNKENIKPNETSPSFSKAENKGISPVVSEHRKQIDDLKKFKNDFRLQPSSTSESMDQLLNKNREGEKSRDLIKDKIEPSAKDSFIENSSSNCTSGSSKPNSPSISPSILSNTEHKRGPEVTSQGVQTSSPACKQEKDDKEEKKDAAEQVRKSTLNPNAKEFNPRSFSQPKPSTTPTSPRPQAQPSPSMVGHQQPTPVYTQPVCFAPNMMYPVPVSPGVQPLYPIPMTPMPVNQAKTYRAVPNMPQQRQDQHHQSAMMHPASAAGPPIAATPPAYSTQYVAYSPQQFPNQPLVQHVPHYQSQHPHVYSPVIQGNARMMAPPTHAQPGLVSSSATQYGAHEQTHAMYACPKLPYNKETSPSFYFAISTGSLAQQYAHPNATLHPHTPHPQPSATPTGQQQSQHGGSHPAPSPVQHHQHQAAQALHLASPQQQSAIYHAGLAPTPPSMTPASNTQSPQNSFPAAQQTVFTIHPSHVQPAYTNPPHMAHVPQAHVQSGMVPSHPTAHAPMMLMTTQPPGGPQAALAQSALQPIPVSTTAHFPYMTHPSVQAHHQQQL
On to `CNC(=O)/C(C#N)=C/c1ccc(-c2ccc(Cl)cc2)o1`, for which the Potency result is “inactive”.
Next, `c1ccc(-c2nc(N3CCCC3)nc3ccccc23)cc1`: “inactive”; `CCOC(=O)Cc1csc(NS(=O)(=O)c2ccc(SC)cc2)n1`: “inactive”; `CCC(C)NC(=O)c1sc2nc(C)c(C(=O)Nc3ccc(C)cc3C)c(-c3ccccc3Cl)c2c1N` (stereo not drawn): “inactive”.
For `COCCn1c(SCC(=O)NCc2ccc(OC)c(OC)c2)nc2ccccc21` the value was “inactive”; for `Cc1cc(NC(=O)Nc2ccc(Cl)cc2)n(-c2ccccc2)n1`, “inactive”; for `CCCCC[C@H](O)/C=C/[C@H]1CCC(=O)[C@@H]1CCCCCCC(=O)N1CCCCC1CO` (stereo partly drawn), 39.8 µM (active).
`Cc1cc(NC2CCCCC2)n2c(n1)nc1ccccc12`: the Potency entry was “inactive”.
For `Cc1ccc(-c2nc(N/N=C/c3cccc([N+](=O)[O-])c3)c3ccccc3n2)cc1` the value was 39.8 µM (active); for `Cc1cc(C)n(-c2ccc(C(=O)Nc3ccc(C)c(S(=O)(=O)N4CCOCC4)c3)cc2)n1`, 12.6 µM (active); for `Cc1ccc2nc(-c3ccc(NC(=O)c4cccnc4)cc3)oc2c1`, 25.1 µM (active).
As to `COC(=O)Cc1cc(=O)oc2cc(O)ccc12`, the Potency result is “inactive”.
In the case of `CC(C)N(C(=O)[C@H]1CC(CC(=O)NCc2cccc(C(F)(F)F)c2)C(=O)N2CCc3c([nH]c4ccccc34)[C@]12C)C(C)C` (stereo partly drawn), the Potency was 39.8 µM (active).
As to `CCSc1ccc(-c2nn(-c3ccccc3)cc2/C=C(/C#N)C(=O)NCCCOC)cc1`, the Potency entry was “inactive”.
Next, `CCc1cc2c(CN3CCN(CCO)CC3)cc(=O)oc2cc1O`: “inactive”; `Cc1ccc(C2(c3ccc(C)cc3)NC(=O)N(CC(=O)NCCCN3CCCC3=O)C2=O)cc1`: “inactive”; `COC1(OC)C(/C=C/c2ccc(Cl)cc2)C(C#N)(C#N)C1(OC)OC` (stereo not drawn): 31.6 µM (active).
Consider `O=C(NCCCn1ccnc1)c1ccc(-c2ccccc2)cc1`, for which the Potency result is “inactive”.
For `CC1CCCC(NC(=O)c2ccc3c(SCC(=O)O)c4c(nc3c2)CCC4)C1C` (stereo not drawn) the value was “inactive”; for `Cc1c(N(C)S(=O)(=O)c2cccc(C(=O)NCc3cccnc3)c2)c(=O)n(-c2ccccc2)n1C`, “inactive”; for `COC(=O)[C@@H]1C[C@]2(OC(=O)c3ccccc3)C=CC(=O)C[C@@H]2N1C(=O)OCc1ccccc1`, 25.1 µM (active).
Next, `CCCCC(C(=O)NC(C)c1ccccc1)C(=O)NC(C)c1ccccc1` (stereo not drawn): “inactive”; `CC(C)=Cc1c(O)n2ccccc2nc1=O`: “inactive”; `COc1ccc(OC)c(NC(=O)C(C)Oc2ccc(Br)cc2)c1` (stereo not drawn): “inactive”.
Take `COc1ccc(CN(C)Cc2c(O)ccc3cc(Br)ccc23)cc1OC`: the Potency result was “inactive”.
For `Cc1cccn2c(=O)c3cc(C(=O)NCC4CCCO4)c(=N)n(C4CCCC4)c3nc12` (stereo not drawn), the Potency result was “inactive”.
Turning to `N#Cc1cc2c(=O)n3ccccc3nc2n(Cc2ccco2)/c1=N/C(=O)c1ccco1`, the Potency result is “inactive”.
For `CCCCN(CCCC)CC(O)Cn1cc(/C=C/C(=O)c2ccccc2)c2ccccc21` (stereo not drawn) the value was “inactive”; for `O=C(Nc1ccccc1)c1nsnc1C(=O)Nc1ccccc1`, “inactive”.
For `Cc1ccc(NC(=O)CSC(C)C(=O)OCc2cc(=O)oc3cc(O)ccc23)cc1` (stereo not drawn), the Potency entry was “inactive”.
For `COc1cccc(CNc2nc[nH]n2)c1OCc1ccccc1F` the value was “inactive”; for `COc1ccc(-n2nc3ccc(N)cc3n2)cc1`, “inactive”.
Next, `COc1ccc(S(=O)(=O)N2CCN(C(=O)c3cc4c(s3)CCCC4)CC2)cc1`: “inactive”; `O=C(NNC(=O)c1cc(-c2cccnc2)nc2ccccc12)Nc1ccc(Cl)cc1`: “inactive”.
For `O=C(Nc1ccc2oc(=O)ccc2c1)c1ccc(-c2cccc([N+](=O)[O-])c2)o1` the value was 39.8 µM (active).
On to `CCC1Cc2c(nc(N)c3c(N)nc(N4CCCCC4)c(C#N)c23)O1` (stereo not drawn), for which the Potency result is “inactive”.
For `CCC(C)n1c(=N)c(C#N)cc2c(=O)n3cccc(C)c3nc21` (stereo not drawn) the value was “inactive”.
Take `CCc1nc2ccc(C(=O)Nc3ccc(Cl)c(Cl)c3)cn2c1N(C)Cc1ccc(OC)cc1`: the Potency is 20 µM (active).
For `COc1ccccc1C1C=C(c2ccc(F)cc2)Nc2nc(-c3ccc(Cl)cc3)nn21` (stereo not drawn) the value was “inactive”; for `CCn1c(C(C)NC(C)=O)nc2ccccc21` (stereo not drawn), “inactive”.
As to `O=c1[nH]c(=O)n(-c2cc(Br)c(O)c(Br)c2)cc1Br`, the Potency entry was “inactive”.
For `COc1ccc(C(=O)NNC(=O)c2ccc3ccccc3n2)cc1` the value was 17.8 µM (active); for `Cc1ccc(O)c(C(=O)CC(=O)c2ccccc2Cl)c1`, “inactive”; for `CCOc1ccc(NC(=O)c2cn(CC(C)C)c(=O)c3c2c2ccccc2n3C)cc1`, 17.8 µM (active).
With `CC1(C)CC(=O)C2=C(C1)c1c(ccc3ccccc13)NC2c1ccc(C(=O)O)cc1` (stereo not drawn), the Potency entry was “inactive”.
For the molecule `CCn1c(CNC(=O)c2ccc3c(c2)OCO3)nnc1SCC(=O)Nc1ccccc1F`, the Potency entry was “inactive”.
Next, `Cn1c(=O)[nH]c(=O)c2c1nc(Br)n2Cc1ccc(Cl)cc1`: “inactive”; `COc1ccc(C2C=C(c3ccccc3)Nc3nc(NS(=O)(=O)c4ccc(Cl)cc4)nn32)cc1` (stereo not drawn): “inactive”.
As to `COc1ccc(C(=O)COC(=O)/C=C/c2ccco2)cc1F`, the Potency entry was “inactive”.
In the case of `Nc1c2ccccc2nc2ccccc12`, the Potency result is “inactive”.
For `CCC(=O)Oc1ccc2c(C)c(Cl)c(=O)oc2c1` the value was “inactive”; for `O=c1[nH]c(=O)c2nc(-c3ccc(Cl)cc3)cnc2[nH]1`, “inactive”.
Next, `COc1cccc(NC(=O)COC(=O)CCC(=O)c2cccs2)c1`: “inactive”; `CCN/N=C(\Cc1nc2ccccc2[nH]1)c1ccccc1`: “inactive”; `Cc1c(NC(=O)C(C)OC(=O)c2cccc(S(=O)(=O)N3CCOCC3)c2)c(=O)n(-c2ccccc2)n1C` (stereo not drawn): “inactive”.
For `CCCNC1=C(N(C(C)=O)c2cccc(F)c2)C(=O)c2ccccc2C1=O`, the Potency is 31.6 µM (active).
For the molecule `CCCOC(=O)c1c(NC(=O)c2nc3ncccn3n2)sc(C(N)=O)c1C`, the Potency result is “inactive”.
Next, `COc1ccc(/C=C2\SC(=S)N(NS(=O)(=O)c3ccccc3)C2=O)c(OC)c1`: 39.8 µM (active).
For `CC1(C)C/C(=N\NC(=S)Nc2ccccc2F)c2cc(O)ccc2O1` the value was “inactive”; for `C=CCNC(=O)c1cc2c(=O)n3ccccc3nc2s1`, “inactive”; for `CCCCOCCCNC(=O)C[C@@H]1C[C@@]2(C(=O)OC)CCCCC=C2N(CCC2=CCCCC2)C1=O`, 35.5 µM (active).
Next, `CN1C(=O)NC(NS(=O)(=O)c2ccc(N)cc2)(C(F)(F)F)C1=O` (stereo not drawn): “inactive”.
`COc1ccc(CCNC(=O)COC(=O)C2CC2C)cc1OC` (stereo not drawn): the Potency entry was “inactive”.
